Compound activity as filed in PubChem.
14-3-3 Bad inh: inhibitors of 14-3-3 zeta/Bad binding, primary screen, biochemical, TR-FRET, bovine 14-3-3 zeta. 14-3-3 protein zeta/delta (Bos taurus), P63103. inhibition, % at 21.7 µM. actives 0.71% (n = 220,000). TR-FRET 14-3-3zeta/Dy647-pBad peptide displacement, 1 h;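 active means inhibition above about 70%, limit read from the data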;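 further: 0% = full 14-3-3 plus peptide FRET controls and 100% = background without 14-3-3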
Target sequence (P63103 whole entry, looked up): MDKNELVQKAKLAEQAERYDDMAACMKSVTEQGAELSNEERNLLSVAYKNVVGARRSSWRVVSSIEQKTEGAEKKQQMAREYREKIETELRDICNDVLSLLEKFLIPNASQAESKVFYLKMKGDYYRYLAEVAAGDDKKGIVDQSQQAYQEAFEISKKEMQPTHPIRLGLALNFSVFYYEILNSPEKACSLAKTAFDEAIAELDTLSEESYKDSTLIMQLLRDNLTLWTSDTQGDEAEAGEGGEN
Mcl-1 Bim block: inhibitors of Bim peptide binding to Mcl-1, primary screen, biochemical, bead-based flow cytometry, multiplex; Induced myeloid leukemia cell differentiation protein Mcl-1 (Homo sapiens), Q07820; Bim peptide-Mcl-1 binding; inhibition, % at 10 µM; actives 0.1% (n = 190,000); in the data active means inhibition above about 40%;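 further: 0% = no compound tracer wells and 100% = peptide blocker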
Target sequence (Q07820 whole entry, looked up): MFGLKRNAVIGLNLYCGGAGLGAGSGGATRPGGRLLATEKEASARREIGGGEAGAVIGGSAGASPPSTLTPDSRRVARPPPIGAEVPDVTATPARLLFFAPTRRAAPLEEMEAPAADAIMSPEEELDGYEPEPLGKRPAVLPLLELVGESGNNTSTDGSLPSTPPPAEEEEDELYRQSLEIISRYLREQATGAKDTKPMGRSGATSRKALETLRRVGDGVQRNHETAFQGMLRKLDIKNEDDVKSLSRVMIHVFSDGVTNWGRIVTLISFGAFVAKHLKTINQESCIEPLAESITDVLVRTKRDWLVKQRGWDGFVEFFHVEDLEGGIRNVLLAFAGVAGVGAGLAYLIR
Mcl1 Noxa PPI: Mcl-1/Noxa binding inhibitors, primary screen, biochemical, TR-FRET, 1536-well | TR-FRET Mcl-1/Noxa peptide binding, 2 h | Induced myeloid leukemia cell differentiation protein Mcl-1 (Homo sapiens), Q07820 | actives 1.5% (n = 220,000) | inhibition, % at 21.7 µM;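 active means compounds that cut the protein-peptide binding signal by more than 50% relative to plate controls in a single-dose test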;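 further: His-tagged Mcl-1 with rhodamine Noxa BH3 peptide and terbium anti-His antibody; 0% = Mcl-1 plus Noxa peptide wells and 100% = peptide-only wells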
m-calpain inh: inhibitors of pig calpain II, primary screen, biochemical, fluorogenic peptide substrate, 1536-well; inhibition, % at 16 µM; actives 0.37% (n = 220,000); purified calpain II, 30 min;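 active means inhibition above about 50%, limit read from the data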
Mcl1-Bid inh: Mcl-1/Bid binding inhibitors, primary screen, biochemical, TR-FRET, 1536-well | inhibition, % at 21.7 µM | AID 1021, 2008 | actives 0.97% (n = 220,000) | Induced myeloid leukemia cell differentiation protein Mcl-1 (Homo sapiens), Q07820 | TR-FRET Mcl-1/Bid-Dy647 peptide binding;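 active means compounds that cut the binding signal by more than half at the single screening dose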;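 further: His-tagged Mcl-1 with europium anti-His antibody binding Bid BH3 peptide; 0% = Mcl-1 plus peptide wells and 100% = peptide-only wells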
p47phox inh: p47phox/p22phox peptide binding inhibitors, primary screen, biochemical, uHTS, NADPH oxidase regulatory subunit; Neutrophil cytosol factor 1 (Homo sapiens), P14598; fluorescence polarization, 2 h; inhibition, % at 24.7 µM; actives 0.53% (n = 220,000);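 active means inhibition above about 30%, limit read from the data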;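 further: 0% = p47phox with labelled peptide and 100% = labelled peptide alone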
* = called active by the depositor; i = inactive; x = no result given; + = active, no number; [ ] = another dose, or the depositor's remark. Rows were chosen to be rich in hits. Some 3.4% of all compounds tested hit in one or more screens of this group.

SMILES	14-3-3 Bad inh	Mcl-1 Bim block	Mcl1 Noxa PPI	m-calpain inh	Mcl1-Bid inh	p47phox inh
CC(=O)Oc1ccc(N2C(=O)C3C4C=CC(CO)(O4)C3C2=O)cc1 (stereo unspecified)	11	0	25	14	-4	0
O=C(Nc1ccc2c(c1)OCO2)c1c(F)c(F)c(F)c(F)c1F	-15	0	7	52*	3	-10
O=C(Nc1sc2c(c1C(=O)O)CCC2)c1ccc(F)cc1	-10	8	18	17	-52	8
COc1ccc(CS(=O)c2nc(C)cc(C)c2S(C)(=O)=O)cc1 (stereo unspecified)	-17	0	14	0	-4	-12
COc1ccc(C)cc1-n1nnnc1SCC(=O)NC(=O)NCc1ccco1	3	-2	62*	-58	42	-11
COC(=O)c1cc(Nc2cc(C)c3c(O)cccc3n2)cc(C(=O)OC)c1	7	x	56*	-9	-18	-21
O=C(Nc1ccc2nc(-c3cccs3)[nH]c2c1)c1cccs1	1	7	18	-34	-2	-11
Cc1cccc(N2CCN(c3ccc(NC(=O)/C=C(/C(=O)O)c4ccccc4)cc3)CC2)c1	19	-2	52*	-2	-10	10
Cn1c(=O)c2c(nc(N/N=C/c3ccc(OC(=O)c4ccco4)cc3)n2Cc2ccc(F)cc2)n(C)c1=O	53	-10	48	-76	59*	9
Cc1c(Cc2ccccc2)c(=O)oc2c(O)c(O)ccc12	8	-2	88*	-5	-4	28
O=C(COC(=O)/C=C/c1cccs1)NC1CC1	-19	-3	12	18	-18	-6
O=P(O)(O)c1ccccc1OCCOCCOc1ccccc1P(=O)(O)O	6	0	17	-5	24	-2
O=C(O)c1ccc(S(=O)(=O)Nc2ccc(O)c(Sc3nc4ccccc4s3)c2)cc1	12	0	51*	-30	-46	-30
CN(C)c1ccc(/C=C2/SC(=O)N(CCN=C3NS(=O)(=O)c4ccccc43)C2=O)cc1	1	78*	52*	22	34	8
O=C(NNc1c2ccccc2nc2ccccc12)c1ccc(O)cc1O	14	-1	68*	-31	55*	-46
COc1ccc(-c2nnc(SCc3ccccn3)n2C)cc1	-5	6	2	3	-7	-11
O=S(=O)(c1ccc2nc(Cc3cccc(C(F)(F)F)c3)[nH]c2c1)N1CCOCC1	10	-5	-13	-6	-13	-13
Cn1ncc(N=Cc2ccccc2O)c1C(=O)N1CCOCC1	-7	0	-4	-46	-19	+
COCCCNC(=O)/C=C1\Sc2ccccc2N(Cc2ccccc2F)C1=O	22	1	7	-8	-15	3
Cc1cccn2cc(CCNC(=O)Cc3cccs3)nc12	-6	x	1	-11	-26	-16
Cc1ccc2nc(-c3cccc(NS(C)(=O)=O)c3)cc(-c3ccccc3)c2c1	-1	-2	8	3	38	-11
CCN(CC)C(=O)N1CCN(C(=O)N(CC)CC)CC1	-1	-2	-8	-21	-32	-2
CCC(C)N1CC(C(=O)O)CC1=O (stereo unspecified)	x	-1	10	17	-16	47*
CCOC(=O)N1CCN(c2ccc(N3C(=O)CCCC3=O)cc2[N+](=O)[O-])CC1	-16	-3	-2	-11	-13	0
CCOCC(=O)Nc1ccc([N+](=O)[O-])cc1C	-11	-3	16	26	0	-2
SMILES	14-3-3 Bad inh	Mcl-1 Bim block	Mcl1 Noxa PPI	m-calpain inh	Mcl1-Bid inh	p47phox inh
COc1ccc2cc(C#N)c(SCC(=O)NNC(=O)Cc3ccccc3)nc2c1	-17	2	-100	-68	-31	-35
Cc1ccc2nsnc2c1S(=O)(=O)NCCc1c(C)[nH]c2ccc(F)cc12	5	0	8	6	55*	-313
COc1ccccc1-c1nn2c(-c3ccco3)nnc2s1	89*	1	46	-22	-3	-14
O=C(Nc1ccc2c(c1)OCCO2)c1ccccn1	-21	-1	8	-21	-25	-2
COc1ccc(-c2nnc(SCC(=O)c3cc(C)n(Cc4cccs4)c3C)o2)cc1	75*	0	-96	-23	37	5
CC(=O)Nc1ccc(S(C)(=O)=O)c(C)c1	6	-1	-2	-6	-8	-6
O=C(NCc1ccco1)c1cc2ccc(O)cc2oc1=O	x	0	56*	i	-75	-35
NC(=O)C1CCN(C2=C(Cl)C(=O)c3ccccc3C2=O)CC1	7	16	88*	15	27	7
CN1c2ccsc2C(O)=C(C(=S)Nc2ccc(F)c(Cl)c2)S1(=O)=O	10	-6	34	-20	54*	-6
COc1cc(NC(=O)c2cccnc2)ccc1-c1cc2ccccc2oc1=O	35	-1	51*	-109	20	8
Cc1cccc(/C=C/C(=O)c2ccc(NC3=NCCCS3)cc2)c1	1	-4	88*	-50	27	-2
O=C1NC(=S)N(C(=O)c2ccc(F)cc2)/C1=C/c1cccnc1	4	x	9	7	15	-11
CN1CC(=O)N(CC(=O)Nc2cc(Cl)cc(Cl)c2)C1=O	-2	0	-12	-7	-16	-7
Cc1cc(NC(=O)CSc2nc3ccccc3c(=O)n2Cc2ccc(F)cc2)no1	74*	-1	-180	21	57*	23
CCn1c(-c2cc(C3CC3)nc3ccccc23)n[nH]c1=S	32	-5	55*	-11	-11	9
COC(=O)c1ccccc1Nc1ccccc1	-9	3	-10	3	-27	-4
NS(=O)(=O)c1ccc(CCNC(=O)CNS(=O)(=O)c2cccc(Br)c2)cc1	-11	-4	10	0	-43	2
O=C(c1ccc(-c2nnc(-c3ccccc3)o2)cc1)N1CCCCCC1	-9	-1	-5	60*	-4	0
O=C1c2cccc3c(O)ccc(c23)C(=O)N1Cc1ccccc1	-20	x	-129	-81	1	37*
CN1CCN(CCCNC(=O)c2ccc3c(c2)N(Cc2ccccc2)CCS3)CC1	3	-5	11	-498	-25	-9
CN(O)C(=O)Nc1ccc([N+](=O)[O-])cc1	-6	-2	2	40	-10	128*
COc1cc(/C=C2\SC(N)=NC2=O)ccc1OCC(=O)Nc1ccc(C)cc1	97*[fluorescence artefact?]	-1	5	7	61*	11
